Bioassay records as filed in PubChem BioAssay.
DT40 TDP1 no CPT – qHTS for Inhibitors of human tyrosyl-DNA phosphodiesterase 1 (TDP1): qHTS in cells in absence of CPT | DT40 Tdp1-/- hTDP1 cells, no CPT, ATP luminescence, 48 h | Potency, µM (titrated, usually from 46.2 µM), usual class: inhibitors | hit rate 15% among 420,000 | AID 686978, 2013; note: nearly all actives have a fitted effect of over 55% in size
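Growth kinetics read by CellTiter-Glo luminescence after ≥48 hr at 37 °C. Cells: DT40 Tdp1-/- stably carrying human TDP1, 400 per well, compound exposure in the absence of CPT (DMSO vehicle).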
HepG2 viability – qHTS for Inhibitors of TGF-b: Cytotox Counterscreen | Potency, µM (series often up to 46.1 µM), usual class: cytotoxic | HepG2 CAGA-GFP viability, ATP luminescence, 18 h | hit rate 0.76% among 410,000
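HepG2 CAGA-GFP cells (1000/well, DMEM with 1% FBS) received compound, then TGF-beta at 500 pg/mL final, and were incubated 18 hours at 37 degrees C. Viability was read by CellTiter-Glo luminescence. Media-only wells were set as complete cell-killing and DMSO as no toxicity.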
DT40 TDP1 CPT – qHTS for Inhibitors of human tyrosyl-DNA phosphodiesterase 1 (TDP1): qHTS in cells in presence of CPT; chicken DT40 Tdp1-/-;hTDP1 cells + 20 nM CPT, ATP luminescence, 48 h; Potency, µM (highest dose often 46.2 µM), most hits filed as inhibitors; hit rate 12% among 420,000; AID 686979, 2013; note: nearly all actives have a fitted effect of over 55% in size
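Cell growth measured by CellTiter-Glo luminescence after a minimum 48 h, 37 C compound exposure with 20 nM CPT in Tdp1-knockout DT40 cells stably expressing hTDP1, seeded 400/well; qHTS titration format.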
IL1B secr inh – qHTS for Inhibitors of Inflammasome Signaling: IL-1-beta AlphaLISA Primary Screen. THP-1 LPS/ATP IL-1B secretion, AlphaLISA, 16 h; stronger effect = lower value. activity change, % at 57.5 µM. hit rate 4.7% among 360,000; in the data active = activity change below about -50%; inconclusive = mostly about -30% to -49%
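THP-1 cells pretreated 1 hr with compounds (up to 57.5 uM final), then stimulated with LPS (250 ng/mL final) plus ATP (1.25 mM final); secreted IL-1B measured by AlphaLISA after 16 hr, decreased signal indicating inhibition.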
TGFb inhibitor – qHTS for Inhibitors of TGF-b. Potency, µM (series often up to 46.1 µM), most hits filed as inhibitors. hit rate 1.2% among 410,000. HepG2 CAGA-GFP TGF-b/SMAD3 reporter, GFP fluorescence, 18 h; TGF-beta stimulated, 500 pg/mL final; note: nearly all actives have a fitted effect of over 65% in size
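HEPG2 CAGA-GFP reporter cells (1000/well, DMEM with 1% FBS) received compounds, then recombinant TGF-beta at 500 pg/mL final for 18 hours at 37 degrees C. Per-cell GFP summed per well was normalised to unstimulated and stimulated DMSO controls before curve fitting.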
TDP1 block – qHTS Assay for Inhibitors of Tyrosyl-DNA Phosphodiesterase (TDP1); Tyrosyl-DNA phosphodiesterase 1 (Homo sapiens), Q9NUW8; recombinant TDP1, AlphaScreen DNA substrate cleavage; Potency, µM (doses to about 130 µM), usual class: inhibitors; hit rate 0.28% among 350,000; AID 485290, 2010; note: nearly all actives have a fitted effect of over 40% in size
Target sequence (Q9NUW8 whole entry, looked up): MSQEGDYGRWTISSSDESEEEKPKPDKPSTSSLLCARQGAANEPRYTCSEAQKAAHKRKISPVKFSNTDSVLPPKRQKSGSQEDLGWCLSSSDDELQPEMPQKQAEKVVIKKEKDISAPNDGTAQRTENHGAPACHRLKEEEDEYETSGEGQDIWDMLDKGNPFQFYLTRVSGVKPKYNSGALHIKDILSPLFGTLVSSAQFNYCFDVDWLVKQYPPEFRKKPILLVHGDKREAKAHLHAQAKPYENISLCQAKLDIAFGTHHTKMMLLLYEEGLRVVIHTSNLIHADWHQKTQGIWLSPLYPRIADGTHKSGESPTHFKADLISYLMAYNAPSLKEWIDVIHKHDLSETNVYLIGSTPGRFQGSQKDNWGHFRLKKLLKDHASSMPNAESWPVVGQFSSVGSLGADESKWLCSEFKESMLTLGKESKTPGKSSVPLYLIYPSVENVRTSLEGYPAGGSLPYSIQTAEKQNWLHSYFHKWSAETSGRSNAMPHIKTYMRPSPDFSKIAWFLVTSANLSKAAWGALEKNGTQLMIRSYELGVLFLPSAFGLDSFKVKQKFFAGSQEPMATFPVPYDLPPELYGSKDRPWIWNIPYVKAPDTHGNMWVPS
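Recombinant human Tdp1 (E. coli-expressed, 1 nM final) preincubated with compounds 15 min at room temperature, then 5'-biotin/3'-phosphotyrosine-FITC DNA substrate (15 nM final) added for 5 min. AlphaScreen beads (10 ug/ml final) added 10 min; cleavage lowers signal.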
A number is an active result; ! = repeats disagree. This is a sample that favours compounds with a hit; in the whole collection about 19% have one here. Unless noted, calls come from the whole dose curve; as a rule, active = well fitted curve in the direction sought with a large enough effect; inconclusive = small, poorly fitted or top-dose-only effect, or another doubt; inactive = no such curve, though single readings can be large; an effect the other way counts as inactive or inconclusive.

Results for O=C(Nc1ccccc1)NC1CCS(=O)(=O)C1 (centres undefined) ?
DT40 TDP1 no CPT: inactive; HepG2 viability: inactive; DT40 TDP1 CPT: inactive; IL1B secr inh: inactive; TGFb inhibitor: inactive; TDP1 block: inactive

Results for Clc1cccc(Nc2ncnc3c2cnn3-c2ccccc2)c1 ?
DT40 TDP1 no CPT: inconclusive; HepG2 viability: inactive; DT40 TDP1 CPT: inconclusive; IL1B secr inh: inactive; TGFb inhibitor: inconclusive; TDP1 block: inactive

How did CCOC(=O)c1noc2ncn(CC(=O)Nc3ccc(OC)c(Cl)c3)c(=O)c12 do in these assays?
HepG2 viability: inactive; TGFb inhibitor: inactive; TDP1 block: inactive

How did COc1ccc(/C=N/Nc2cc(C)nc(-n3nc(C)cc3C)n2)cc1 do in these assays?
DT40 TDP1 no CPT: 4.61µM; HepG2 viability: inactive; DT40 TDP1 CPT: 4.61µM; IL1B secr inh: -99.4; TGFb inhibitor: inactive; TDP1 block: inactive

How did CCCNC(=O)Cn1c(=O)cnc2ccccc21 do in these assays?
DT40 TDP1 no CPT: inactive; HepG2 viability: inactive; DT40 TDP1 CPT: inactive; IL1B secr inh: inactive; TGFb inhibitor: inactive; TDP1 block: inactive

Results for CC(C)C[C@@H](CC(=O)N[C@H](CC(=O)N[C@@H]1CCNC[C@H]1C(=O)N[C@H](CC(=O)N[C@@H](CCC(=O)O)CC(=O)O)Cc1ccccc1)C(C)C)NC(=O)[C@@H]1CNCC[C@H]1N ?
TDP1 block: inactive

How did CCN(CC)c1ccc(NC2CC(=O)N(CCc3ccc(OC)cc3)C2=O)cc1 (centres undefined) do in these assays?
DT40 TDP1 no CPT: 14.6µM; HepG2 viability: inactive; DT40 TDP1 CPT: 13µM; IL1B secr inh: inactive; TGFb inhibitor: inactive; TDP1 block: inactive

What do the screens show for `Cc1cc(=O)oc2cc(OCC(=O)Nc3ccccc3C(=O)O)ccc12`?
DT40 TDP1 no CPT: inactive; HepG2 viability: inactive; DT40 TDP1 CPT: inactive; IL1B secr inh: inactive; TGFb inhibitor: inactive

Results for COc1cccc(OC)c1OCC(O)CN1CCN(c2ccccc2)CC1 (centres undefined) ?
DT40 TDP1 no CPT: inactive; HepG2 viability: inactive; DT40 TDP1 CPT: inconclusive; IL1B secr inh: inactive; TGFb inhibitor: inactive; TDP1 block: inactive

How did O=C(CCCO)c1ccc2c(c1)OCCO2 do in these assays?
DT40 TDP1 no CPT: inactive; HepG2 viability: inactive; DT40 TDP1 CPT: inactive; IL1B secr inh: inactive; TGFb inhibitor: inactive; TDP1 block: inactive

What do the screens show for `O=C(c1ccc2c(c1)CCN2S(=O)(=O)c1ccccc1)N1CCN(c2ccccc2F)CC1`?
DT40 TDP1 no CPT: inactive; HepG2 viability: inactive; DT40 TDP1 CPT: inactive; IL1B secr inh: inactive; TGFb inhibitor: inactive; TDP1 block: inactive

How did Cc1cc(-c2ccc(C)c(S(=O)(=O)NCCc3ccccc3)c2)on1 do in these assays?
DT40 TDP1 no CPT: inconclusive; HepG2 viability: inactive; DT40 TDP1 CPT: inconclusive; TGFb inhibitor: inconclusive; TDP1 block: inactive

Results for CCCc1ccc(OCc2ccc(C(=O)N3CCN(c4ccccn4)CC3)o2)c(OC)c1 ?
DT40 TDP1 no CPT: 21µM; HepG2 viability: inactive; DT40 TDP1 CPT: inconclusive; IL1B secr inh: inactive; TGFb inhibitor: inconclusive; TDP1 block: inactive

Results for Cc1cccc(CN2CCc3c([nH]c4ccccc34)C2CC(C)C)n1 (centres undefined) ?
DT40 TDP1 no CPT: inactive; HepG2 viability: inactive; DT40 TDP1 CPT: inactive; IL1B secr inh: inconclusive; TGFb inhibitor: inactive; TDP1 block: inactive

Results for CCCCCN1C(C(=O)c2ccccc2)=C(NC(C)=O)c2ccccc2S1(=O)=O ?
DT40 TDP1 no CPT: 18µM; HepG2 viability: inactive; DT40 TDP1 CPT: 16µM; TGFb inhibitor: inconclusive; TDP1 block: inactive

How did O=C(c1ccccc1)c1ccc2nc(N3CCN(c4ccccc4)CC3)c3nncn3c2c1 do in these assays?
DT40 TDP1 no CPT: 6.5µM; HepG2 viability: inactive; DT40 TDP1 CPT: 4.6µM; TGFb inhibitor: inactive; TDP1 block: inactive

What do the screens show for `COc1cccc([C@@H]2Oc3ccc(OC)cc3C[C@H]2OC(=O)NS(=O)(=O)c2ccc(F)cc2)c1`?
TDP1 block: inactive

Results for O=C(COC(=O)c1ccc(O)cc1)Nc1ccc(OC(F)F)cc1 ?
DT40 TDP1 no CPT: 16µM; HepG2 viability: inactive; DT40 TDP1 CPT: inconclusive; IL1B secr inh: inactive; TGFb inhibitor: inactive; TDP1 block: inactive

What do the screens show for `CCc1ccc2oc(C(=O)Nc3nonc3C)c(C)c2c1`?
DT40 TDP1 no CPT: inconclusive; HepG2 viability: inactive; DT40 TDP1 CPT: inactive; IL1B secr inh: inactive; TGFb inhibitor: inactive; TDP1 block: inactive

Results for COC(C[C@@H]1O[C@H]1[C@H](O)COCc1ccccc1)OC ?
DT40 TDP1 no CPT: inactive; HepG2 viability: inactive; DT40 TDP1 CPT: inactive; IL1B secr inh: inactive; TGFb inhibitor: inconclusive; TDP1 block: inactive

How did COc1cc(-c2nc(SCC(=O)Nc3ccc(C)cc3)c(-c3ccc(F)cc3)[nH]2)cc(OC)c1OC do in these assays?
DT40 TDP1 no CPT: 15µM; HepG2 viability: inactive; DT40 TDP1 CPT: inconclusive; TGFb inhibitor: inconclusive; TDP1 block: inactive

What do the screens show for `CCCCCCCCCCCCCCCC[n+]1cccc2ccccc21`?
DT40 TDP1 no CPT: 0.23µM; HepG2 viability: 11µM; DT40 TDP1 CPT: 0.41µM; IL1B secr inh: -102; TGFb inhibitor: 6.3µM; TDP1 block: inactive

How did CCOc1ccc(-n2c(-c3ccccc3)c[n+]3c2CCC3)cc1 do in these assays?
DT40 TDP1 no CPT: 1µM; HepG2 viability: inactive; DT40 TDP1 CPT: 1µM; IL1B secr inh: -68; TGFb inhibitor: inconclusive; TDP1 block: inactive

What do the screens show for `O=C(NCc1ccc2c(c1)CCN2C(=O)c1ccc(F)cc1)c1cc2ccccc2[nH]1`?
DT40 TDP1 no CPT: inconclusive; HepG2 viability: inactive; DT40 TDP1 CPT: 16µM; TGFb inhibitor: inactive; TDP1 block: inactive

What do the screens show for `CN(Cc1ccccc1)C1=CC(=[N+]2CCCC2)CC(C)(C)C1`?
DT40 TDP1 no CPT: 0.231µM; HepG2 viability: inactive; DT40 TDP1 CPT: 0.326µM; IL1B secr inh: -52.0; TGFb inhibitor: inconclusive; TDP1 block: inactive

Results for O=C1NC(=S)N/C1=C/c1cc2c(cc1[N+](=O)[O-])OCO2 ?
DT40 TDP1 no CPT: 0.58µM; HepG2 viability: inactive; DT40 TDP1 CPT: 4.1µM; IL1B secr inh: inactive; TGFb inhibitor: inconclusive
